Bioassay records deposited in PubChem BioAssay by National Center for Advancing Translational Sciences (NCATS).
A selection: hits, their analogues and other compounds. The true share with any hit is near 2.8%.
Pol beta inh – blocks human DNA polymerase beta activity; Pol beta primer extension/strand displacement, fluorescence kinetic; P06746; AID 485314; Potency, µM (titrated, usually from 114 µM), most hits filed as inhibitors; 340,000 tested, 1.3% active
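Pol beta (10 nM) and compounds were preincubated 15 min at room temperature, then 50 nM substrate (final) started primer extension/strand displacement. Reads were taken at 0 and 10 min; concentration-response data were fitted to a four-parameter Hill equation.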
POLH inh – blocks human DNA polymerase eta activity | 390,000 tested, 1.2% active | Q9Y253 | recombinant Pol eta, fluorescent DNA replication assay | Potency, µM (top dose mostly 114 µM), actives largely listed as inhibitors
Target sequence (Q9Y253 whole entry, looked up): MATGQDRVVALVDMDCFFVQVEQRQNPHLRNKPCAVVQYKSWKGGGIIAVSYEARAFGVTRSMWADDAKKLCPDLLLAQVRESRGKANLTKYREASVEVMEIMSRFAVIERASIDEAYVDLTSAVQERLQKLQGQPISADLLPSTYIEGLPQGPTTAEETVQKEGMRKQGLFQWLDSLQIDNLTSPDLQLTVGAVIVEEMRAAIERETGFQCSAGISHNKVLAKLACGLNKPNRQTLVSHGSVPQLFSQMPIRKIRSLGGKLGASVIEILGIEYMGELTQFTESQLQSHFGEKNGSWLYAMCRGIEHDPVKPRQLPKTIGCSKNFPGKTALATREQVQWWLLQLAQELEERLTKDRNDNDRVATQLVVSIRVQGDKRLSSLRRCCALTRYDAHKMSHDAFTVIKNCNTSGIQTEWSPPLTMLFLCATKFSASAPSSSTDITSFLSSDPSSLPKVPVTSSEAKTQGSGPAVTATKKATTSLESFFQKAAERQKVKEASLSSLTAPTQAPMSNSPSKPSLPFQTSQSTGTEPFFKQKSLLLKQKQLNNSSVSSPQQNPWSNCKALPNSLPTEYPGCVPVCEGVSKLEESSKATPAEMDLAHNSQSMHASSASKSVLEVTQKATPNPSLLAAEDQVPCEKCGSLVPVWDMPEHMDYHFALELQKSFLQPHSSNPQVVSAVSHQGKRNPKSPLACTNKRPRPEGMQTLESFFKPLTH
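Pol eta (10 nM) was preincubated with compounds for 15 min at room temperature, after which fluorescent replication substrate (50 nM final) was added to start the reaction. Fluorescence was read kinetically at 0 and 10 min.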
Pol iota inh – inhibitors of human DNA polymerase iota | Q9UNA4 | Pol iota fluorescent replication assay, 10 min | Potency, µM (doses to about 115 µM), most hits filed as inhibitors | 390,000 tested, 1% active | AID 588590
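Fluorescent replication assay read twice, at 0 min and 10 min after adding 50 nM (final) substrate. Enzyme (10 nM) and compounds were first incubated 15 min at room temperature; enzyme-free buffer wells were negative controls.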
WRN helicase inh – inhibitors of human WRN helicase; Q14191; WRN helicase unwinding, fluorescent forked duplex, kinetic; Potency, µM (top dose mostly 114 µM), actives largely listed as inhibitors; 360,000 tested, 0.46% active; note: nearly all actives have a fitted effect of over 55% in size
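Primary qHTS, 1536-well format. 20 nM WRN + compound, 15 min RT; start with 100 nM forked fluorophore/quencher duplex, 2 mM ATP (final); kinetic read ex 525/em 598 nm.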
Pol kappa inh – DNA polymerase kappa (human) inhibition; 400,000 tested, 0.53% active; purified Pol kappa, fluorescent DNA synthesis assay, 10 min; Q9UBT6; AID 588579; Potency, µM (highest dose often 107 µM), actives largely listed as inhibitors
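Readout: fluorescence, taken kinetically at 0 and 10 min. Conditions: 10 nM Pol kappa, 15 min RT compound preincubation, 50 nM substrate final. Controls: enzyme-free buffer wells.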
PI5P4K alpha inh – inhibitors of human PI5P4K alpha. AID 652105. 330,000 tested, 1.2% active. PI5P4Kalpha enzyme, ADP-Glo luminescence, 60 min; active compounds read low. P48426. max response, %; active = max response of -50% or lower; inconclusive = between -30% and -50%; inactive = -30% or higher; note: value at the top dose of about 77 µM
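Controls without substrate or without enzyme flank wells where PI5P4Kalpha converts substrate using 5 microM ATP (final). Incubation lasts 60 minutes at room temperature; ADP formed is read by ADP-Glo luminescence.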
Of the large screens only hits and unclear results are named; the others gave an inactive call. Unless noted, calls come from the whole dose curve; as a rule, active = well fitted curve in the direction sought with a large enough effect; inconclusive = small, poorly fitted or top-dose-only effect, or another doubt; inactive = no such curve, though single readings can be large; an effect the other way counts as inactive or inconclusive.

O=C(O)Cc1ccc(NC(=O)C2CC=CCC2C(=O)O)cc1 (stereo unspecified)	Pol beta inh 22.4µM (no result: POLH inh, Pol iota inh, WRN helicase inh, Pol kappa inh, PI5P4K alpha inh)
Cc1ccc(C(=O)CSc2nccn2-c2ccccc2)cc1	Pol beta inh 56µM
Cc1[nH]c2ccccc2c1C1=CC(=O)C=CC1=O	POLH inh inconclusive, Pol iota inh inconclusive, WRN helicase inh 56µM, PI5P4K alpha inh -97 (no result: Pol beta inh)
COc1ccc(C(=O)Nc2cccc3cccnc23)cc1OC	none (no result: PI5P4K alpha inh)
COc1ccc(Cl)cc1NC(=O)CSc1nc(NS(=O)(=O)c2ccccc2)cc(=O)[nH]1	none
O=C(CSc1ccccn1)Nc1ccc2ccccc2c1	none (no result: POLH inh, Pol iota inh, WRN helicase inh, Pol kappa inh, PI5P4K alpha inh)
CCOc1ccc(NC(=O)CCC(=O)NNC(=O)COc2ccc(C)cc2Br)cc1	Pol beta inh inconclusive, Pol iota inh 71µM
CC(C)c1nnc(NC(=O)c2nc(S(=O)(=O)Cc3ccc(F)cc3)ncc2Cl)s1	Pol iota inh inconclusive
Cc1nnn(-c2nonc2N)c1C(=O)N/N=C/c1ccccc1O	Pol beta inh 45µM, POLH inh inconclusive, Pol iota inh inconclusive
O=C(O)c1ccccc1-n1cccc1C(=O)O	Pol beta inh 25µM, POLH inh 40µM, Pol iota inh inconclusive
COc1ccc(C(=O)NNC(=O)CSc2nnc(C3CC3)n2C)cc1	none
COc1ccc(CN2CCNC(=O)C2CC(=O)N(C)C2CCOCC2)cc1OC (stereo unspecified)	none (no result: Pol beta inh, Pol iota inh, Pol kappa inh)
N#CC1=C(N)Oc2n[nH]c(-c3ccccc3)c2C1c1ccsc1 (stereo unspecified)	POLH inh inconclusive, Pol iota inh inconclusive, PI5P4K alpha inh -65
Cc1cc(C)nc(NS(=O)(=O)c2ccc(NC(=O)CN3C(=O)S/C(=C\c4ccccc4)C3=O)cc2)n1	none
O=C1NC(c2ccccc2)=N/C1=C/c1ccco1	Pol beta inh 28.2µM, Pol kappa inh inconclusive
CCC(=O)c1ccc(OCC(=O)Nc2nc(C)cs2)cc1	none (no result: Pol beta inh)
CCN(CC)C(=O)CC(c1ccc(OC)cc1)c1c(OC)cc(OC)c2ccc(=O)oc12 (stereo unspecified)	Pol beta inh inconclusive, POLH inh inconclusive, Pol iota inh 79µM, Pol kappa inh inconclusive
O=C(c1cc(-c2ccco2)nn1-c1cccc(Cl)c1)N1CCCCC1	Pol beta inh inconclusive, POLH inh 18µM, Pol iota inh inconclusive, WRN helicase inh 56µM, Pol kappa inh inconclusive, PI5P4K alpha inh -82
Cc1ccc(NC(=O)N2CCN(c3cc(-c4noc(C)n4)ccc3C)CC2)c(F)c1	none (no result: WRN helicase inh, PI5P4K alpha inh)
CCOc1cc(/C=C/c2cccc[n+]2C)ccc1OCC(=O)Nc1ccc(C)cc1	Pol beta inh 13µM, Pol iota inh inconclusive, Pol kappa inh inconclusive
O=C(O)c1ccccc1NS(=O)(=O)c1ccc(NN=Cc2cccc(Cl)c2)c([N+](=O)[O-])c1	POLH inh 20µM, Pol iota inh inconclusive, WRN helicase inh inconclusive, PI5P4K alpha inh -66 (no result: Pol beta inh)
C=CCNC(=O)CSc1nc2sccc2c(=O)n1-c1ccccc1	Pol beta inh inconclusive, POLH inh inconclusive, Pol iota inh inconclusive, Pol kappa inh inconclusive, PI5P4K alpha inh -60.0
COc1ccc(/C=C\C(=O)c2c(O)ccc3c(C)cc(=O)oc23)cc1	Pol iota inh inconclusive
COc1ccc(CC(=O)NC2CC(C)(C)NC(C)(C)C2)cc1	none
O=C(O)c1cc(Cl)c2c(c1)OCO2	Pol beta inh inconclusive, POLH inh 22µM, Pol iota inh inconclusive
CC(=O)Nc1ccc(NC(=O)c2sc(-c3ccccc3)nc2C)cc1	none
COC(=O)N1CCCCC1c1cc(C(=O)Nc2ccc(OC)cc2C)no1 (stereo unspecified)	none (no result: Pol beta inh, POLH inh, Pol iota inh, Pol kappa inh)
NCCCCCCCCCCNCCCN	none (no result: Pol beta inh, POLH inh, Pol iota inh, WRN helicase inh, PI5P4K alpha inh)
Cc1cc(C)nc(/N=C(\N)Nc2ccc(OCCC(C)C)cc2)n1	none
CC(=O)Nc1ccc(C2=NNC(=Nc3cccc(S(=O)(=O)N(C)C)c3)SC2)cc1	PI5P4K alpha inh -71.0
COc1ccc2c(c1)C(c1ccccc1OC)CC(=O)O2 (stereo unspecified)	Pol kappa inh 39.8µM (no result: Pol beta inh, POLH inh, Pol iota inh, WRN helicase inh, PI5P4K alpha inh)
COc1ccc(C#Cc2c[nH]c(=O)c3cncnc23)cc1OC	none (no result: Pol beta inh, POLH inh, WRN helicase inh, PI5P4K alpha inh)
